# Laboratory results reported in PubChem BioAssay (Tox21).
# Values joined by “and” are separate entries in the source; they are usually repeats but may differ in a detail not shown here. Equal values may be shown once. Records with an inconclusive call do not appear. A call without a number means that no potency is given here. The source holds several records for some structures; these can differ, active in one and inactive in another. Active and inactive are the calls of the source. Unless noted, the call rests on the fitted dose curve; in most records, active means well fitted curve in the direction sought with a large enough effect in the repeat runs; inconclusive means weak or mixed curves; inactive means no such curve, though single readings can be large; an effect the other way counts as inactive or inconclusive.
# Columns and labels:
# [1] = qHTS assay to identify small molecule antagonists of the thyroid receptor (TR) signaling pathway - cell viability counter screen (AID 743064); further: nearly all actives have a fitted effect of over 50% in size; further: potency means the concentration at half of the fitted maximal effect
# In short: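 In rat pituitary GH3.TRE-Luc reporter cells co-exposed to compound and 1 nM T3 for 23.5 h, cytotoxicity was assessed with CellTiter-Fluor in the same wells, read by fluorescence.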
# [2] = system: thyroid hormone receptor (rat, GH3 cells); experiment: qHTS assay to identify small molecule agonists of the thyroid receptor (TR) signaling pathway (AID 743066; calls by dose curve)
# [3] = target: Estrogen receptor (Homo sapiens) (UniProt P03372); experiment: qHTS assay to identify small molecule antagonists of the estrogen receptor alpha (ER-alpha) signaling pathway (AID 743069; active means well fitted curve in the direction sought with a large enough effect in the signal ratio in the repeat runs, not every such curve was filed as active; the % refers to the signal ratio; further: potency means the concentration at half of the fitted maximal effect)
# Sequence of Estrogen receptor (Homo sapiens) (P03372 whole entry, looked up): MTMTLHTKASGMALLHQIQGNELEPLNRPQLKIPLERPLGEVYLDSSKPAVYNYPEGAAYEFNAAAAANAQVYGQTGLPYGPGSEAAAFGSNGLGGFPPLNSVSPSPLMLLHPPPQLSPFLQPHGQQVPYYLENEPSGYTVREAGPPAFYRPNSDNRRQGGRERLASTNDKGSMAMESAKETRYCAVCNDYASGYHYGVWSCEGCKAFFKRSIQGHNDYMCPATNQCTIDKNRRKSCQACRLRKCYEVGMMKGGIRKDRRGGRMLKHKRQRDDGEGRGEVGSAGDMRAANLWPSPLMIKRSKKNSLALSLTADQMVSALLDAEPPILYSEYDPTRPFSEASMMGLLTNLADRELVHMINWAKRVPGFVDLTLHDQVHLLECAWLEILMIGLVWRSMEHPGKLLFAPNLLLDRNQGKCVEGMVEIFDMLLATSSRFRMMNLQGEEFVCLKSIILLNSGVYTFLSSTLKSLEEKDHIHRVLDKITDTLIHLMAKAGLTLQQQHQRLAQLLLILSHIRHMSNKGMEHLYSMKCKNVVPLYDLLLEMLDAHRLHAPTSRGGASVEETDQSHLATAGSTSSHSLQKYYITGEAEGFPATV
# In short: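 Antagonist mode: compounds in DMSO were co-added with 17beta-estradiol to ER-alpha-bla HEK293 cells (2% charcoal-stripped serum) and left 18 h at 37C. Reporter inhibition was measured as FRET fluorescence after 2 h LiveBLAzer substrate at room temperature.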
# [4] = qHTS assay to identify small molecule antagonists of the estrogen receptor alpha (ER-alpha) signaling pathway - cell viability counter screen (AID 743074; calls by dose curve;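 further: HEK293 cells carrying ER-alpha-UAS-bla reporter stimulated with 17beta-estradiol; nearly all actives have a fitted effect of over 45% in size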)
# [5] = target: Estrogen receptor (Homo sapiens) (UniProt P03372); experiment: qHTS assay to identify small molecule agonists of the estrogen receptor alpha (ER-alpha) signaling pathway (AID 743075; calls by dose curve;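 further: HEK293 GripTite cells with ER-alpha and UAS-driven beta-lactamase reporter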)
# [6] = target: Estrogen receptor (Homo sapiens) (UniProt P03372); experiment: qHTS assay to identify small molecule agonists of the estrogen receptor alpha (ER-alpha) signaling pathway using the BG1 cell line (AID 743079); settings: BG1Luc4E2 cells, ERE-luciferase agonist, 22 h; further: nearly all actives have a fitted effect of over 20% in size
# [7] = qHTS assay to identify small molecule antagonists of the estrogen receptor alpha (ER-alpha) signaling pathway using the BG1 cell line (AID 743080; calls by dose curve;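 further: BG1 cells stimulated with 17beta-estradiol alongside compound; nearly all actives have a fitted effect of over 25% in size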)
# In short: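 After 5 days in phenol-red-free 10% charcoal-stripped FBS medium, BG1-Luc-4E2 cells were seeded, left 24 h at 37 C, co-treated with compounds and 17beta-estradiol for 21.5 h, then assayed for viability and luciferase.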
# [8] = qHTS assay to identify small molecule antagonists of the estrogen receptor alpha (ER-alpha) signaling pathway using the BG1 cell line - cell viability counter screen (AID 743081);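 further: compound given together with 17beta-estradiol as the ER stimulus; nearly all actives have a fitted effect of over 45% in size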
# Aromatase (Homo sapiens) = Aromatase (Homo sapiens) (UniProt P11511); experiment: qHTS assay to identify aromatase inhibitors (AID 743083); further: nearly all actives have a fitted effect of over 55% in size; further: potency means the concentration at half of the fitted maximal effect
# Sequence of Aromatase (Homo sapiens) (P11511 whole entry, looked up): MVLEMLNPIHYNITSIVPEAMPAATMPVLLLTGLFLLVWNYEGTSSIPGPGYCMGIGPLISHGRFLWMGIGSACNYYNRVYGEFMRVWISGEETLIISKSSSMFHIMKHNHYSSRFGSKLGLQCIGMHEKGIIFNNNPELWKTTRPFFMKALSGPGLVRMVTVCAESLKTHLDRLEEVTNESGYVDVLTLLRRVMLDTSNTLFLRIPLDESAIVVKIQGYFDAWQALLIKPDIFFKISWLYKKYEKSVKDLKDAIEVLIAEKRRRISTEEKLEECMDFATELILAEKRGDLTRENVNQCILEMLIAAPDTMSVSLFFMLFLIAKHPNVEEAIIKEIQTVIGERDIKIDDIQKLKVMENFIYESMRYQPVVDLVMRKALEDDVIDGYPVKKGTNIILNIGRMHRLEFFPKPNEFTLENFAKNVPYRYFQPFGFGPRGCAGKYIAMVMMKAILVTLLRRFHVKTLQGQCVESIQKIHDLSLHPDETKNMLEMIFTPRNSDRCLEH
# [9] = qHTS assay to identify small molecule antagonists of the thyroid receptor (TR) signaling pathway (AID 743065); further: nearly all actives have a fitted effect of over 55% in size; further: potency means the concentration at half of the fitted maximal effect
# In short: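 Antagonism measured as loss of luciferase signal in GH3 cells stably carrying a TRE-luciferase reporter, co-treated with compound and T3 (1 nM final) for 23.5 h at 37 C. Viability was read in the same well by CellTiter-Fluor.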
Structure (SMILES),Potency [1],Potency [2],Potency [3],outcome [4],Potency [5],activation ([6]; at 70.3 µM (top of the series)),Potency [7],Potency [8],Potency (Aromatase (Homo sapiens)),Potency [9],activation ([6]; at 95 µM (top of the series)),activation ([6]; at 32.5 µM (top of the series))
CC(CC(C#N)(c1ccccc1)c1ccccc1)N(C)C (stereo not drawn),24.2 µM (active),inactive,inactive,inactive,inactive,-6.75% (inactive),inactive,inactive,inactive,,,
OC(Cn1cncn1)(c1ccc(F)cc1)c1ccccc1F (stereo not drawn),inactive,inactive,inactive,inactive,inactive,-1% (inactive),inactive,inactive,,,,
CC(C)NCC(O)c1ccc(N)c(C#N)c1 (stereo not drawn),inactive,inactive,inactive,inactive,inactive,-15.4% (inactive),inactive,inactive,inactive,,,
CNC(=O)O/N=C(\C)SC,inactive,inactive,,,,,,inactive,inactive,inactive,,
CC(C)(C)C(=O)C(Oc1ccc(Cl)cc1)n1cncn1 (stereo not drawn),inactive,inactive,,inactive,,,,inactive,54.4 µM (active),inactive,,
CC(C1CC1)C(O)(Cn1cncn1)c1ccc(Cl)cc1 (stereo not drawn),inactive,inactive,,inactive,,,,inactive,24.2 µM (active),inactive,,
C=C(C)[C@@H]1CC=C(C=O)CC1,inactive,inactive,inactive,inactive,inactive,3.7% (inactive),inactive,inactive,inactive,,,
O=[N+]([O-])c1cccc(O)c1,inactive,inactive,,inactive,,,,inactive,inactive,inactive,,
COc1cc(OC)nc(Sc2cccc(Cl)c2C(=O)O)n1,inactive,inactive,,inactive,,,,inactive,inactive,inactive,,
CCS(=O)(=O)CCSP(=O)(OC)OC,inactive,inactive,,inactive,,,,inactive,inactive,inactive,,
CN/C(=N\[N+](=O)[O-])NCC1CCOC1 (stereo not drawn),inactive,inactive,,inactive,,,,inactive,inactive,inactive,,
CCC/C(=N\OCC)C1=C(O)CC(CC(C)SCC)CC1=O (stereo not drawn),inactive,inactive,inactive,inactive,inactive,,inactive,inactive,inactive,,-1.67% (inactive),
CCN(CC)C(C)C(=O)c1ccccc1 (stereo not drawn),inactive,inactive,inactive,inactive,inactive,0.375% (inactive),inactive,inactive,inactive,,,
CCCSC(=O)Cl,inactive,inactive,inactive,inactive,inactive,,inactive,inactive,inactive,,3.93% (inactive),
CCOP(=O)(OCC)OP(=O)(OCC)OCC,inactive,inactive,,inactive,,,,inactive,inactive,inactive,,
CNC(=O)Oc1c(C(C)(C)C)cc(C)cc1C(C)(C)C,inactive,inactive,,inactive,,,,inactive,inactive,inactive,,

Structure (SMILES),Potency [1],Potency [2],Potency [3],outcome [4],Potency [5],activation ([6]; at 70.3 µM (top of the series)),Potency [7],Potency [8],Potency (Aromatase (Homo sapiens)),Potency [9],activation ([6]; at 95 µM (top of the series)),activation ([6]; at 32.5 µM (top of the series))
CCOC(=O)/C=C(C)/C=C/C[C@@H](C)CCCC(C)C,inactive,,inactive and 24.5 µM [inhibitor] (active),inactive,inactive,19.2% (inactive) and -9.9% (inactive),inactive,inactive,inactive,inactive,,
CC(C)[N+](=O)[O-],inactive,inactive,,inactive,,,,inactive,inactive,inactive,,
CCC1(c2ccccc2)C(=O)N=C(O)NC1=O (stereo not drawn),inactive,,inactive,inactive,inactive,-3.61% (inactive),inactive,inactive,inactive,inactive,,
CNC(=O)Oc1cccc(C(C)C)c1,inactive,inactive,,inactive,,,,inactive,inactive,inactive,,
Clc1cccc(N2CCNCC2)c1,inactive,inactive,inactive,inactive,inactive,10.2% (inactive),inactive,inactive,inactive,,,
CCOP(=S)(OCC)Oc1nc(Cl)n(C(C)C)n1,inactive,inactive,inactive,inactive,inactive,5.59% (inactive),inactive,inactive,inactive,,,
CCOC(=O)NC(=S)Nc1ccccc1NC(=S)NC(=O)OCC,inactive,inactive,,,,,,inactive,inactive,54.5 µM (active),,
CCC(C)(C)c1cc(-n2nc3ccccc3n2)c(O)c(C(C)(C)CC)c1,inactive,inactive,,inactive,,,,inactive,inactive,inactive,,
COc1cc(OC)nc(Oc2cccc(Oc3nc(OC)cc(OC)n3)c2C(=O)O)n1,inactive,inactive,,inactive,,,,inactive,inactive,inactive,,
C=CC1CC=CCC1 (stereo not drawn),inactive,inactive,inactive,inactive,inactive,11% (inactive),inactive,inactive,inactive,,,
CC(=O)CC(c1ccc(Cl)cc1)c1c(O)c2ccccc2oc1=O (stereo not drawn),inactive,inactive,inactive,inactive,inactive,,inactive,inactive,inactive,,-6.05% (inactive),
C[C@@H]1CN(C2CCC(C#N)(c3ccc(F)cc3)CC2)CC[C@]1(C(=O)O)c1ccccc1 (stereo partly drawn),inactive,inactive,inactive,inactive,inactive,,inactive,inactive,inactive,,,-0.22% (inactive)
CCSC(=O)N(CC)C1CCCCC1,inactive,inactive,inactive,inactive,inactive,,inactive,inactive,inactive,,,
O=NN1CCN(N=O)CC1,,inactive,inactive,inactive,inactive,9.64% (inactive),inactive,inactive,inactive,inactive,,
COC(=O)COc1ccc(Cl)cc1Cl,inactive,inactive,,inactive,,,,inactive,,,,
